This is a sample that favours compounds with a hit; in the whole collection about 13% have one here.
Sfp inh: qHTS Assay for Inhibitors of Bacillus subtilis Sfp phosphopantetheinyl transferase (PPTase); 4'-phosphopantetheinyl transferase ffp (Bacillus subtilis), Q9F4F7; Biochemical Sfp PPTase activity, qHTS; Potency, µM, without a hit: largest response in the series, negative = inhibition, hits mostly inhibitors; 3.5% of 310,000 active;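 also: the enzyme is Sfp with the accession as filed and its product quenches rhodamine fluorescence; potency is read from the fitted curve at half-maximal effect; 0% = enzyme reaction without inhibitor and -100% = no enzyme wells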
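Buffer: 50 mM Hepes-Na pH 7.6, 10 mM MgCl2, 0.01% Nonidet P-40, 0.01% BSA. Enzyme 15 nM, pre-exposed to compound 15 min; substrates then added and fluorescence change tracked over 30 min.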
KDM4E inh: qHTS Assay for Inhibitors of Human Jumonji Domain Containing 2E (JMJD2E); Lysine-specific demethylase 4E (Homo sapiens), B2RXH2; JMJD2E catalytic domain, FDH-coupled NADH fluorescence (FDH is formaldehyde dehydrogenase); Potency, µM (top dose mostly 57.1 µM), for the others: top-dose activity change, negative = inhibition, most hits filed as inhibitors; 1.6% of 230,000 active; AID 2147, 2009; active = well fitted inhibition curve with a large enough effect, not every such curve was filed as active; inconclusive = small, poorly fitted or top-dose-only effect, or another doubt; inactive = no such curve, though single readings can be large or run the other way;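 also: potency is read from the fitted curve at half-maximal effect; 0% = wells with enzyme and -100% = buffer wells without enzyme; nearly all actives have a fitted effect of over 50% in size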
Target sequence (B2RXH2 1-337 limits assumed): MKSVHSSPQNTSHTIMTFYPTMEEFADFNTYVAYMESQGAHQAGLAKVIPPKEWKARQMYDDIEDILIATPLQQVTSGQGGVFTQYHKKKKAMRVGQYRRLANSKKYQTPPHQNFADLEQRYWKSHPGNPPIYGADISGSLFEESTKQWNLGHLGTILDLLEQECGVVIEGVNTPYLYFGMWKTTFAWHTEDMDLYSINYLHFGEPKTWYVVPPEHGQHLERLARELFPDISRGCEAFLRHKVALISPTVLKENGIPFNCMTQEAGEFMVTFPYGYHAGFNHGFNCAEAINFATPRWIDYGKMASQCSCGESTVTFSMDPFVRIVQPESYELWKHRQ
miR-21 reporter: qHTS Assay for Modulators of miRNAs and/orActivators of miR-21; HeLa miR-21 FLuc reporter, luciferase, 48 h; Potency, µM (series often up to 38.3 µM), for inactives: top-dose activity change, positive = activation, most hits filed as activators; 340,000 tested, under 10 active; AID 2288, 2010;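 also: % of control where 0% means no effect; miR-21 action dims this reporter so a rising signal means less miR-21 action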
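Luminescence from a firefly luciferase reporter carrying a miR-21 binding site downstream, stably expressed under a CMV promoter in HeLa cells that make miR-21 endogenously, reports miRNA modulation after 48 h compound exposure up to approximately 40uM final.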
ALDH1A1 inh: qHTS Assay for Inhibitors of Aldehyde Dehydrogenase 1 (ALDH1A1) | Aldehyde dehydrogenase 1A1 (Homo sapiens), P00352 | Purified ALDH1A1, NADH fluorescence, propionaldehyde substrate | Potency, µM (titrated, usually from 75.3 µM), for the others: at the top dose activity, negative = inhibition, usual class: inhibitors | 7.3% of 220,000 active | AID 1030, 2008; active = well fitted inhibition curve with a large enough effect, not every such curve was filed as active; inconclusive = small, poorly fitted or top-dose-only effect, or another doubt; inactive = no such curve, though single readings can be large or run the other way;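 also: potency is read from the fitted curve at half-maximal effect; plate controls were no enzyme wells and a reference inhibitor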
G9a block: qHTS Assay for Inhibitors of Histone Lysine Methyltransferase G9a | 8.8% of 350,000 active | G9a H3K9 monomethylation, AlphaScreen, 2 h | Histone-lysine N-methyltransferase EHMT2 (Homo sapiens), Q96KQ7 | Potency, µM (doses to about 102 µM), inactives show top-dose activity, negative = inhibition, usual class: inhibitors | AID 504332, 2011; also: potency is read from the fitted curve at half-maximal effect; % is scaled to controls: 0 for no effect and ±100 for the full control effect; nearly all actives have a fitted effect of over 75% in size
Target sequence (Q96KQ7 913-1193 limits assumed): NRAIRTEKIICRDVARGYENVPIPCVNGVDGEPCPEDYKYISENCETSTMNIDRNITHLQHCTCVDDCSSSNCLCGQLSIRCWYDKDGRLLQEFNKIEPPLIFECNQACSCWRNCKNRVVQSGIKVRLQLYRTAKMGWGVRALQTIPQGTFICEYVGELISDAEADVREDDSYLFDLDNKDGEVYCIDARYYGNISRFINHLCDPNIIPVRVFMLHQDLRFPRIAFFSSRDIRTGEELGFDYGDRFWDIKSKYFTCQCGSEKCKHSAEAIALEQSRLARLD
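Methyltransferase reactions run at room temperature for 2 h (20 nM enzyme, 500 nM biotin-H3K9 peptide, 20 uM SAM) after a 15 min compound preincubation; product detected by AlphaScreen beads and anti-H3K9me1 antibody.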
Lamin A splicing: qHTS Assay for Modulators of Lamin A Splicing; HeLa LMNA splicing GFP/RFP minigene ratio, 48 h; Potency, µM (series often up to 46.1 µM), for the others: top-dose ratio change, negative = inhibition, usual class: inhibitors; 0.01% of 200,000 active; AID 1487, 2009; active = well fitted inhibition curve with a large enough effect in the signal ratio, with a control signal flat, not every such curve was filed as active; inconclusive = small, poorly fitted or top-dose-only effect, or effect the other way, or a change in a side signal; the % refers to the signal ratio; also: potency is read from the fitted curve at half-maximal effect; % is scaled to controls: 0 for no effect and ±100 for the full control effect
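S3 HeLa cells stably expressing lamin A-EGFP splicing minigene plus DsRed2, 600 cells/well, 48 h compound exposure at 37C. Laser-scanning cytometry; analysed as GFP (500-530 nm)/RFP (575-640 nm) total intensity ratio; 0.5% DMSO vehicle.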
* hit, by the source's call; ? = inconclusive; · = no result given; [ ] = another dose, or the depositor's remark. Unless noted, calls follow the shape of the dose curve; as a rule, active = well fitted curve in the direction sought with a large enough effect; inconclusive = small, poorly fitted or top-dose-only effect, or another doubt; inactive = no such curve, though single readings can be large; an effect the other way counts as inactive or inconclusive.

SMILES	Sfp inh	KDM4E inh	miR-21 reporter	ALDH1A1 inh	G9a block	Lamin A splicing
O=C(NCCC1CC1(Cl)Cl)Nc1ccccc1 (stereo not drawn)	5.8%	-0.6%	-36.5%	·	·	·
COc1ccccc1CN(C)CC(=O)Nc1ccc(Cl)cc1F	6.4%	0.7%	-1.8%	-3.2%	45.2%	8.9%[46 µM]
CCO[C@@H]1OC(C(=O)NCc2ccccc2)=C[C@H](c2ccc3c(c2)OCO3)[C@H]1CCCO	16.3%	9.6%	-2.6%	14.1µM*	7.5%[12.7 µM]	·
COc1cc(C2CC(=O)C3=C(C2)Nc2ncnn2C3c2cccs2)cc(OC)c1OC (stereo not drawn)	26.7%	?	14.6%	·	0.9%	·
CCCCn1c(-c2csc(C(C)C)c2)n[nH]c1=S	-18.2%	-13.5%	-5.6%	7.94µM*	3.98µM*	?
O=C(CCN1C(=O)/C(=C/c2ccccc2Cl)SC1=S)NNC(=O)c1cccnc1	2.1%	4.6%	1.0%	·	2.4%	·
COc1ccc(-n2c(O)c(/C=N/NS(=O)(=O)c3ccc(C)cc3)c3ccccc3c2=O)cc1OC	5.7%	?	-5.8%	?	11.2µM*	?
COc1cccc(CNC(=O)CC(c2ccc(C)cc2)N2Cc3ccccc3C2=O)c1 (stereo not drawn)	·	·	5.8%	·	-7.2%[59 µM]	·
COc1cc(C(=O)NCC(=O)N/N=C/c2ccc(-c3cccc([N+](=O)[O-])c3)o2)cc(OC)c1OC	-14.0%	·	3.3%	·	10µM*	·
Cc1ccc(NC(=O)COC(=O)C2CC2(Cl)Cl)cc1C (stereo not drawn)	0.4%	2.2%	0.5%	20µM*	-20.5%	·
CCCn1c2ccccc2c2cnn(CC(=O)Nc3ccccc3OC)c(=O)c21	·	·	7.3%	·	8.3%[59 µM]	?
Cc1ccc(C(=O)N2CCN(c3ncnc4c(-c5ccccc5)nsc34)CC2)cc1	27.2%	-4.3%	2.8%	?	·	4.7%[46 µM]
CCOC(=O)c1sc(NC(=O)CSc2nncn2C)nc1C	1.9%	-0.1%	-5.5%	?	3.5%	-4.8%[46 µM]
COCCn1c(=N)c(S(=O)(=O)c2ccc(F)cc2)cc2c(=O)n3ccccc3nc21	11.7%	·	-6.0%	·	22.8%	·
CCCn1c(-c2ccncc2)n[nH]c1=S	?	1.4%	5.3%	-10.6%	?	9.5%[46 µM]
COc1ccc(/C=C2\N=C(c3ccc(C)cc3)OC2=O)cc1	17.1%	·	-0.9%	·	19.3%[0.501 µM]	·
Nc1c(-c2nc(-c3cccs3)no2)nnn1-c1ccccc1Cl	·	·	-51.0%	·	2.6%[59 µM]	·
C=CCNC(=O)c1ccc(-c2ccc([N+](=O)[O-])cc2)o1	25.1µM*	-14.4%	-38.8%	?	?	-3.6%
COc1ccc(/C=C2\Sc3ccc(C(=O)NCCN4CCCCCC4)cc3N(C)C2=O)cc1	?	·	1.6%	·	22.4µM*	·
Cc1cccc(-n2c(CCc3ccccc3)nnc2SCC(=O)c2ccccc2)c1	50.1µM*	6.0%	1.1%	?	1.78µM*	?
CCC(C)(C)n1nnnc1CN1CCC(NC(=O)c2ccc(Br)cc2)CC1	7.4%	6.2%	8.7%	5.01µM*	-13.4%[59 µM]	?
CCc1ccc2nc(N3CCC(C(=O)NCCC(C)C)CC3)sc2c1	·	·	1.0%	·	14.1µM*	·
NC(=S)NNc1ccnc2cc(Cl)ccc12	-80.7%	-17.7%	-5.3%	1.41µM*	1µM*	?
COC(=O)N1CCC[C@@]2(CCN(Cc3cc(C(F)(F)F)cc(C(F)(F)F)c3)C2)C1	16.1%	·	·	12.3%	4.0%[12.7 µM]	·
O=C(CCC(=O)c1cccs1)c1cccs1	21.1%	3.5%	-55.3%	28.2µM*	42.1%[59 µM]	?
SMILES	Sfp inh	KDM4E inh	miR-21 reporter	ALDH1A1 inh	G9a block	Lamin A splicing
CCc1cc(=O)n2[nH]c(C)c(-c3ccccc3OC)c2n1	12.9%	-4.9%	13.5%	8.0%	18.9%[59 µM]	-4.9%
O=C(CCC(=O)c1cccs1)NNC(=O)c1ccccc1O	·	·	·	·	17.6%[12.7 µM]	·
CCCn1c(-c2ccc(F)cc2)nc2c(NCCN3CCOCC3)nc(C)nc21	4.2%	-0.6%	·	-6.4%	·	·
C[C@@H](NC(=O)c1cc2c([nH]c3ccccc32)c(-c2ccccc2)n1)C(=O)O	-4.1%	·	-6.4%	·	-18.7%	·
Cc1ccc(S(=O)(=O)N2CC=C(C(=O)NCc3ccccc3)CC2)cc1	-12.5%	5.5%	-8.7%	3.3%	39.8µM*	3.9%
CC(C)(C)c1ccc(S(=O)(=O)CCc2ccccn2)cc1	-2.1%	-0.2%	-57.3%	7.08µM*	17.7%	-5.7%
Cc1cccc(NC2SC(=O)NC2=O)c1 (stereo not drawn)	-0.7%	-0.4%	-1.4%	2.3%	50.1µM*	·
COC(=O)c1ccc(CS(=O)(=O)c2ccc(F)cc2)o1	0.6%	·	-0.4%	·	70.8µM*	·
O=C1C(NS(=O)(=O)c2ccccc2)=C(N2CCN(c3ccc(F)cc3)CC2)C(=O)c2ccccc21	10.5%	-5.3%	1.2%	·	5.62µM*	·
COc1ccc(C[C@H]2CN3C(=NC[C@@H]3Cc3ccc(O)cc3)N2CCNC(=O)c2ccc(C)c(Br)c2)cc1	-19.0%	-5.8%	?	-11.5%	?	·
Cc1c(N2C(=O)c3ccc4c5c(ccc(c35)C2=O)CC4)c(=O)n(-c2ccccc2)n1C	-4.4%	?	-3.3%	?	50.1µM*	-18.3%
Cc1ccccc1Cn1c(COc2ccc(Cl)cc2)nc2ccccc21	·	·	-5.1%	·	41.5%[59 µM]	·
CCc1ccc(OCC(=O)O/N=C(\N)c2ccccn2)cc1	7.4%	-0.1%	-46.8%	·	?	·
COc1ccc(C2=Nn3c(nnc3-c3ccccc3O)SC2)cc1OC	44.7µM*	·	·	·	·	·
Cn1c(=O)c(CCc2ccccc2)nc2cnc(OCc3ccccc3)nc21	-8.6%	·	·	11.2µM*	7.5%[0.501 µM]	?
CCC/C=C(\CCC)C(NS(C)(=O)=O)c1ccccc1 (stereo not drawn)	27.1%	3.1%	·	-3.8%	·	·
COc1ccc(OC)c(NC(=O)CN(C)CC(=O)Nc2ccccc2Cl)c1	-4.2%	·	-3.0%	·	26.0%	·
COc1ccccc1Nc1c2c(nc3ccc(NC(=O)c4cccc(F)c4)cc13)CCCC2	·	·	-1.0%	·	?	·
Cc1ccccc1OCC(=O)NC(Cc1c[nH]c2ccccc12)C(=O)O (stereo not drawn)	13.4%	-3.0%	2.8%	-7.1%	-11.7%	2.6%[46 µM]
COc1ccc(Cn2c(O)c(C=Nc3ccccc3C(=O)O)c3ccccc3c2=O)cc1	-26.0%	?	21.0%	·	·	·

Compound activity (PubChem BioAssay)
